Eya2 inh: qHTS Assay for Inhibitors of the Phosphatase Activity of Eya2 | Protein phosphatase EYA2 (Homo sapiens), O00167 | recombinant Eya2, OMFP fluorescence dephosphorylation (OMFP is methylfluorescein phosphate) | Potency, µM (top dose mostly 76.9 µM), inactives show top-dose activity, negative = inhibition, most hits filed as inhibitors | 330,000 compounds, 0.006% hits | AID 488837, 2010; also: potency is read from the fitted curve at half-maximal effect; % is scaled to controls: 0 for no effect and ±100 for the full control effect
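Eya2 protein (added as 0.2 uM solution) was preincubated with compound for 10 min at ambient temperature in 50 mM HEPES pH 7.5, 50 mM NaCl, 5 uM MgCl2, 0.05% BSA, 1 mM DTT. OMFP (added at 50 uM) then reacted 10 min; fluorescence read at 485/525 nm.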
CtBP-E1A inh: qHTS Assay for Inhibitors of the CtBP/E1A Interaction. AID 651724, 2012. activity change, % (test concentration not listed). 340,000 compounds, 0.49% hits. AlphaScreen GST-E1A/His-CtBP binding, 1536-well; hits give low values; in the data active = activity change below about -65%; inconclusive = mostly about -30% to -63%; also: % is scaled to controls: 0 for no effect and ±100 for the full control effect
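GST-E1A and His-tagged CtBP (125 nM each as 5X stock) were preincubated with pin-transferred compound for 2 h at 37 °C in the dark, then glutathione donor and nickel acceptor beads were added for 1 h before AlphaScreen reading.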
Six1-Eya2 blk: qHTS Assay for Inhibitors of the Six1/Eya2 Interaction | Homeobox protein SIX1 (Homo sapiens) + Protein phosphatase EYA2 (Homo sapiens), … | AlphaScreen GST-Six1/His-Eya2 binding, biochemical; hits give low values | activity change, % (test concentration not listed) | 360,000 compounds, 0.56% hits | AID 651725, 2012; in the data active = activity change below about -65%; inconclusive = mostly about -30% to -63%; also: % is scaled to controls: 0 for no effect and ±100 for the full control effect
Target sequence (O00167 whole entry, looked up): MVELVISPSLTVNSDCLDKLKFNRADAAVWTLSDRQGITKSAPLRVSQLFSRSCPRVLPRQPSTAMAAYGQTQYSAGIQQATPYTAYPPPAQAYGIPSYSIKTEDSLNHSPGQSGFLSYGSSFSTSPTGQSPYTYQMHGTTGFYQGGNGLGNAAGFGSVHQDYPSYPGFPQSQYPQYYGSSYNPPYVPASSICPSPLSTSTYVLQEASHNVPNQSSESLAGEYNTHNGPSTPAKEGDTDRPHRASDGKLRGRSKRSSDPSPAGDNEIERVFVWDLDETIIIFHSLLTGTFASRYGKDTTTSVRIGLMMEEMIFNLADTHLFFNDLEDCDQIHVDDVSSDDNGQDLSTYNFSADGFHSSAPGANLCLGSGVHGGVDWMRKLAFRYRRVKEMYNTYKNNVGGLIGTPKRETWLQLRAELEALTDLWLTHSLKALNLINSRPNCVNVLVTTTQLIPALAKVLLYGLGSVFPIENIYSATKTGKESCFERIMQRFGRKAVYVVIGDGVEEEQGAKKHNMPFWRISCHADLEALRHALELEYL
Target sequence (Q15475 whole entry, looked up): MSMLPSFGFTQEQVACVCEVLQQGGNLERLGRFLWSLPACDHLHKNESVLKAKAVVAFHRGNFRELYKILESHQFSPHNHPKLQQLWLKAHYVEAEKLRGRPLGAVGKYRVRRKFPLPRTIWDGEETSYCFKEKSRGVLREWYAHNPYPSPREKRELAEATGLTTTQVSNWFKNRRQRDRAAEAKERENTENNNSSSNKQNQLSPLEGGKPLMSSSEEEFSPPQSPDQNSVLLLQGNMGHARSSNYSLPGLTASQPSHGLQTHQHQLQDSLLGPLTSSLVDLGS
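AlphaScreen with GST-Six1 and His-Eya2 (5X mix: 250 nM and 500 nM), glutathione donor and nickel acceptor beads; buffer 50 mM Tris pH 8.0, 300 mM NaCl, 1 mM TCEP; 1 h at 37 C in the dark.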
Glioma ERSR ind: qHTS for Inducers of the Endoplasmic Reticulum Stress Response (ERSR) in Human Glioma: qHTS; U87-MG GRP78 promoter luciferase reporter, 16 h; 420,000 compounds, 0.02% hits; Potency, µM, inactives show at the highest dose activation, usual class: activators; also: potency is read from the fitted curve at half-maximal effect; series mostly up to about 76 µM; % of control where 0% means no effect; nearly all actives have a fitted effect of over 35% in size
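Stably transfected U87-MG human glioma cells carrying a GRP78-based luminescent sensor were seeded at 1000 cells/well, pin-dosed with compounds and incubated 16 h. Luciferase reagent was then added, and end-point luminescence was read after 10 min at room temperature.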
Active calls of the source: *; ? = inconclusive; / = not tested or not shown. Only some compounds are listed: those with a hit (about 0.58% of all), similar ones and a draw of the others. Unless noted, calls follow the shape of the dose curve; as a rule, active = well fitted curve in the direction sought with a large enough effect; inconclusive = small, poorly fitted or top-dose-only effect, or another doubt; inactive = no such curve, though single readings can be large; an effect the other way counts as inactive or inconclusive.

SMILES	Eya2 inh	CtBP-E1A inh	Six1-Eya2 blk	Glioma ERSR ind
c1ccc(-c2ccc(-c3ccccn3)s2)nc1	12%	2	15	-2%
Cc1ccc(C(=O)c2sc3nc4c(cc3c2N)CCC4)cc1	4%	-5	3	3%
CCOC(=O)c1nnn(-c2ccc([N+](=O)[O-])cc2[N+](=O)[O-])c1C	-4%	-66*	-6	-4%
O=C(N/N=C/c1ccccn1)c1ccc(N/N=C/c2ccccn2)cc1	8%	8	5	-2%
Cc1c(N/N=C(\C#N)C(=O)c2ccccc2)c(=O)n(-c2ccccc2)n1C	-2%	?	-86*	-3%
CCN(Cc1ccccc1)c1ccc(N=Nc2nn(C)c(C)c2[N+](=O)[O-])cc1	0%	-68*	-70*	0%
CCc1nc2cc(C(=O)N(C)C3CCOC3)cc(NC(=O)c3ccccc3OC)c2n1C (centres undefined)	/	/	/	-3%
COCc1ccc(CN2CCOc3ccc(C4=Cc5ccccc5C4)cc3C2)o1	/	/	/	3%
COc1cc(/C=N/NC(=O)c2nonc2C)ccc1O	-23%	4	-4	6%
COC(=O)c1cn([C@@H]2C[C@@H](C(=O)Nc3cccc(SC)c3)N(C3CCCC3)C2)nn1	/	/	/	17%
Clc1nc(NCc2ccco2)c2ccccc2n1	/	/	/	-1%
O=C(O)COc1ccccc1C(Nc1cccnc1)c1cc(Cl)c2cccnc2c1O (centres undefined)	4%	-91*	-67*	-5%
Oc1c(C(Nc2nc3ccccc3s2)c2ccco2)ccc2cccnc12 (centres undefined)	-5%	-16	-73*	-2%
CCCCCCCCCCCCOC(=O)N1CCN(/[N+]([O-])=N/Oc2ccc([N+](=O)[O-])cc2[N+](C)=O)CC1	/	/	/	1%
COC(=O)c1cc(CNC(=O)c2ccc3ccccc3n2)cc(NC(=O)c2cccc(OC)c2)c1	/	/	/	-3%
Cn1c(SCC2CCCO2)nnc1C1CCN(Cc2ccccc2O)CC1 (centres undefined)	/	/	/	-2%
CC(=O)O[C@@H]1C(=O)O[C@H]2[C@@H]1OC(=O)[C@@H]2OC(C)=O	/	/	/	-5%
COc1cc(=O)n2c(c1C(=O)NCc1ccco1)CCN(C(=O)c1ccccc1-c1ncc[nH]1)CC2	/	/	/	-2%
O=C(O)c1ccc(O)c2ncccc12	-13%	/	/	1%
CCOc1cc(C2NC(=O)NC(C)=C2C(=O)OCc2ccccc2)ccc1O (centres undefined)	9%	6	-69*	-2%
Oc1ccc(CN2CCCCC2)c2cccnc12	-8%	-90*	-91*	-5%
CCCC(=O)Nc1sc(C)c(C)c1C#N	-3%	0	0	3%
COC(=O)c1ccc(NC(=O)CSc2nn3c(=O)c(C)nnc3s2)cc1	2%	-93*	-67*	-6%
O=C(/C=C/c1cccs1)NC(=S)NNC(=O)c1ccccc1O	0%	-94*	-76*	-4%
Cc1cnc(SCCN2CCOCC2)nc1C1CCCN(C(=O)c2cccc3c(C)c(C)[nH]c23)C1 (centres undefined)	/	/	/	-5%
SMILES	Eya2 inh	CtBP-E1A inh	Six1-Eya2 blk	Glioma ERSR ind
Cc1ccc(C(=O)NC(=S)/C=C2\N(C)c3ccccc3C2(C)C)cc1	-14%	-81*	-75*	1%
COc1cc2c(cc1OC)-c1cc(NC3CCCCC3)nc(=O)n1CC2	-15%	-66*	-65*	2%
COc1ccc(/C=C/C(=O)N2CCc3c(cnc(C)c3CNS(=O)(=O)c3cccs3)C2)cc1	/	/	/	1%
CCOC(=O)N/N=C/c1ccc(N(CC)CC)cc1O	-2%	-5	-13	2%
Oc1ccccc1C=NCCN1CCN(CCN=Cc2ccccc2O)C1c1ccccc1O (centres undefined)	/	-99*	-86*	-5%
CCCCCCc1ccc(C(=O)CCN(C)C)cc1	/	/	/	16%
COc1cc([N+](=O)[O-])cc(/C=N/NC(=O)C(C)Nc2ccccc2C)c1O (centres undefined)	4%	-73*	?	-7%
Cc1cccc(C)c1OCc1nnc(SCC(=O)Nc2nccs2)o1	?	-91*	-85*	0%
O=C(N/N=C/c1cc(Cl)ccc1O)c1ccncc1	4%	-95*	-92*	2%
CSCCC(=O)Nc1nc(-c2ccccn2)cs1	12%	-4	-71*	0%

Compound activity as filed in PubChem BioAssay.
